Measurements from PubChem BioAssay AID2501 (Southern Research Specialized Biocontainment Screening …, 2010).
Hit rate of the full screen: of about 2,200 compounds, about 1,200 (55%) were called active. Cut-off not given; nearly all actives show IC50 up to about 92 µM. The set was probably picked from earlier hits. Some of the results follow.

assay: counter assay for TAg ATPase ADP read-out – biochemical, ADP-Hunter, fluorescence, counter-screen (AID 2501); conditions: series mostly up to 100 µM;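 further: purified T antigen ATPase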

Compound | IC50
CCCCCCC1CCC(C(=O)N2CCOCC2)CC1 (stereo not drawn) | inactive
COc1ccccc1C(C)NS(=O)(=O)c1cccs1 (stereo not drawn) | inactive
CCOc1ccc2ccccc2c1C(=O)N[C@@H]1C(=O)N2[C@@H]1SC(C)(C)[C@@H]2C(=O)O | inactive
Oc1ccc(Nc2nc(NCC3CCCO3)c3ccccc3n2)cc1 (stereo not drawn) | 5.81 µM (active)
Cc1ccc(CNc2ccc(N3CCOCC3)cc2)cc1 | 3.89 µM (active)
COc1ccc(NC2CCCN(C(=O)c3ccc(C(C)=O)cc3)C2)cc1 (stereo not drawn) | 2.06 µM (active)
Cc1c(N=C2NC(=O)/C(=C/c3ccc(O)cc3)S2)c(=O)n(-c2ccccc2)n1C | 10 µM (active)
N#CSCC(=O)c1cccc2ccccc12 | inactive
CC(C)(C)OC(=O)N/N=C/c1ccc(N2CCOCC2)s1 | 8.25 µM (active)
COc1ccccc1CN(C(=O)CNC(=O)c1ccco1)C(C(=O)NCC1CCCO1)c1ccc(OC)c(OC)c1 (stereo not drawn) | inactive
O=C(O)CC1S/C(=N/N=C/C2CC=CCC2)NC1=O (stereo not drawn) | inactive
COc1ccccc1Nc1nc(C)cs1 | inactive
COc1ccc(CC(=O)n2[nH]c(=O)ccc2=O)cc1OC | inactive
CN(C)c1ccc(NC(=O)COC(=O)CCC(=O)c2ccc(F)cc2)cc1 | 4.64 µM (active)
COc1cc(/C=C/C(=O)OCC(=O)N2CC(=O)Nc3ccccc32)ccc1O | 6.1 µM (active)
CCC(C)N(C(=O)COC(=O)/C=C/c1ccc(O)c(OC)c1)C1CCS(=O)(=O)C1 (stereo not drawn) | 19 µM (active)
CSc1nc(-c2ccco2)nn1S(C)(=O)=O | inactive
Cc1ccc(C)n1-c1ccncc1 | inactive
Cc1nc2cc(-c3ccsc3-n3c(C)ccc3C)[nH]n2c(=O)c1Cl | inactive
COc1cc(CNc2ccc(N3CCOCC3)cc2)ccc1OCC(=O)NC(C)(C)C | 4.7 µM (active)
CCCOc1ccc(C(=O)N2CC3(CC(c4cccc(NC(=O)[C@@H]5CCC(=O)N5)c4)=NO3)C[C@H]2C(=O)NC2(C(N)=O)CC2)cc1 (stereo partly drawn) | inactive
O=C1COc2ccc(C(=O)COC(=O)/C=C/c3ccc(Br)o3)cc2N1 | inactive
O=C(CN1C(=O)/C(=C/c2ccco2)SC1=S)NC1CCS(=O)(=O)C1 (stereo not drawn) | 35.1 µM (active)
Nc1n[nH]c(=S)n1/N=C1/C(=O)Nc2ccccc21 | 9.5 µM (active)
CCN(CC)S(=O)(=O)c1ccc(N2CCCCC2)c(NC(=O)/C=C/c2cc(OC)c(OC)c(OC)c2)c1 | inactive
CCN(CC)c1ccc(NC(=O)CCNC(=O)c2ccco2)cc1 | 5.22 µM (active)
O=C1CC(c2ccco2)CC(O)=C1C=Nc1cc(Cl)cc(Cl)c1 (stereo not drawn) | inactive

Compound | IC50
CNC(=O)c1ccc(-c2sc3nc(N4CCOCC4)c4c(c3c2N)CC(C)(C)OC4)o1 | 3.18 µM (active)
CN1CSC2=C(C#N)C(c3cccc(OCc4ccccc4)c3)CC(=O)N2C1 (stereo not drawn) | 21.8 µM (active)
Oc1ccc(Nc2nc(Cl)nc(NCc3ccco3)n2)cc1 | 6.71 µM (active)
NC(=O)Cn1c(=O)n(Cc2ccco2)c(=O)c2c3c(sc21)CCCCC3 | inactive
Cc1nc2sc(C(c3ccco3)N3CCC(C)CC3)c(O)n2n1 (stereo not drawn) | inactive
Cc1cc(N)ccc1N=Nc1c(C)n(C)n(-c2ccccc2)c1=O | 8.16 µM (active)
O=C(CN1C(=O)S/C(=C\C=C\c2ccccc2)C1=O)Nc1ccc(C(=O)O)cc1 | inactive
CCOC(=O)c1ccc(N/C=C/C(=O)C(C)(C)C)cc1 | inactive
COc1ccc(CNS(=O)(=O)c2ccc(F)c(C(=O)Nc3ccc(OC)cc3)c2)cc1 | inactive
CCCc1cc(=O)[nH]c(Nc2ccc(O)cc2)n1 | 3.17 µM (active)
CCC(C)NC(=O)CC(c1ccccc1)c1cc(C)ccc1O (stereo not drawn) | inactive
CC(C)(C)c1nnc(NC(=O)CN2C(=O)C3C4C=CC(C4)C3C2=O)s1 (stereo not drawn) | inactive
O=C(COC(=O)CSc1ccc([N+](=O)[O-])cc1)NCCc1ccccc1 | inactive
CC1OC(OCC2OC(Oc3c(-c4ccc(O)cc4)oc4cc(O)cc(O)c4c3=O)C(O)C(O)C2O)C(O)C(O)C1O (stereo not drawn) | 30.9 µM (active)
O=C1NC(=Nc2ccc(O)cc2)S/C1=C/c1ccco1 | 5.16 µM (active)
CCOC(=O)CNc1c(-c2ccc(O)cc2)nc2ccccn12 | 4.76 µM (active)
CC1(C)Cc2c(C#N)c(N3CCCC3)nc(-c3ccco3)c2CO1 | inactive
NC(=S)N=Nc1ccc(NN=C(N)N)cc1 | 6.85 µM (active)
Cn1c2ccccc2c2nnc(SCC(=O)Nc3cccc(C(=O)O)c3)nc21 | inactive
CCOc1ccc(NCc2cccn2-c2nnc(N3CCC(C(=O)NCCCN4CCCCC4CC)CC3)s2)cc1 (stereo not drawn) | 5.76 µM (active)
COc1cc(/C=N/Nc2nncn2/N=C/c2ccc(O)c(OC)c2)ccc1O | 4.48 µM (active)
COc1ccc(NC(=O)CN(C)C(=O)CCc2nc3cc(S(=O)(=O)N4CCOCC4)ccc3n2C)cc1 | inactive
Cc1ccc(-c2nc(CN(Cc3cnn(C)c3)C(C)C)c(C)o2)o1 | inactive
COc1ccc(C2=CC3=C(Br)C(=O)C(C)(OC(=O)c4ccc(Cl)nc4)C(=O)C3=CO2)cc1 (stereo not drawn) | inactive
CN(C)c1ccc(NC(=O)Cn2ncn3c(cc4ccccc43)c2=O)cc1 | 10.4 µM (active)
COc1c(O)ccc2c1CN1CCc3cc4c(cc3C1C2)OCO4 (stereo not drawn) | inactive
